The values below come from ChEMBL document CHEMBL4513216, “Probing the Open Global Health Chemical Diversity Library for Multistage-Active Starting Points for Next-Generation Antimalarials” (ACS Infect Dis, 2020).

In all, about 65,000 compounds went through this assay and about 2,100 (3.2%) showed an effect of 50% or more. The median lay at about -52%. The list comes from a sample in which strong results are over-represented; it also holds similar structures and randomly drawn compounds.

For this assay, the system named is Plasmodium falciparum. As to the kind of experiment: Screen against P. falciparum Asexual Blood Stage (ABS), at 5uM. The settings on record: tested at 5 uM. It counts as functional, Dd2.
Regarding `Cc1cnn(CCNCc2csc(-c3ncccn3)n2)c1`, the INHIBITION stood at 71.5%.
For `CCN1CCC2(COCc3cnc(-c4cccnc4)nc32)C1` (stereo unspecified), the INHIBITION is reported as -76.4%.
On to `c1cncc(NCCNC2CCCNC2)c1` (stereo unspecified), for which the INHIBITION is reported as -1.26%.
Take `Cc1cc(CN2CC[C@H]3C[C@H](c4nc(C5CC5)cs4)O[C@@H]3C2)no1`: the INHIBITION was -15.2%.
In the case of `CC(C)N1[C@H](CN2CCCC2)C[C@@H]2CN(Cc3ccoc3)CC[C@@H]21`, the INHIBITION was determined as 76.2%.
Regarding `Cc1nc(CC(=O)N(C)C2CCCN(CCc3ccccc3)C2)cs1` (stereo unspecified), the INHIBITION is -42.4%.
Under `CC[C@@H]1N(C)CCC[C@]12CCC(=O)N2Cc1ccncc1` stands 3.77%; under `Cc1cc(CN2CCC(C3CCN(CCc4ccccc4)CC3)C2)[nH]n1` (stereo unspecified), 93.5%; under `CCn1ccnc1CN(C)C1CCCN(CCc2ccccc2)C1` (stereo unspecified), 77.1%.
As to `Cc1c(C2N3CC4(C)CN2CC(C)(C3)C4=O)[nH]c(=O)[nH]c1=O` (stereo unspecified), the INHIBITION was -53.4%.
For `NC1(C(=O)NCC2CCCN(Cc3ccccc3F)C2)CCCC1` (stereo unspecified) the value was 85.6%; for `COCCN1CCCC2(CCC(=O)N2Cc2cccnc2)C1` (stereo unspecified), -66.3%; for `CCCNCc1ccc(-c2cc(N)nc3[nH]ccc23)cc1`, 72.3%.
Under `Cc1noc(C)c1CN1C[C@@H]2COC[C@H](C(=O)N3CCCO3)[C@@H]2C1` stands -23.5%; under `c1cc(NC2CC3(CCN(Cc4cscn4)C3)C2)ncn1` (stereo unspecified), -13.3%.
On to `c1cncc(OC[C@@]23CCC[C@@H]2CN(CC2CCOCC2)C3)c1`, for which the INHIBITION is 39%.
For `Cc1cnc(N2CCCC3(CCCN3CC(=O)N(C)C)C2)nc1` (stereo unspecified) the value was -98.2%; for `O=C(Cc1ccc(CO)cc1)N1CCN(CC2CC2)[C@@H]2CS(=O)(=O)C[C@@H]21`, -55.1%; for `O=c1cc(CN2CC[C@@H]3CC[C@H](C2)N3)c2cccc3c2n1CCC3`, -41.1%.
Under `COCCN1CCC12CCN(C(=O)c1ccc(C)nc1)C2` (stereo unspecified) stands -172%; under `CCOc1ccc2nc(CN3CCC(CN)C3)ccc2c1` (stereo unspecified), 85.5%.
On to `COc1cccc([C@@H]2CCN(Cc3ccc4ccccc4n3)C[C@H]2O)c1`, for which the INHIBITION is reported as -17.2%.
Under `COC[C@]12COC[C@H]1CN(Cc1ccc3ccccc3n1)C2` stands -29.2%; under `c1cnc(N2CCO[C@@H]3CN(Cc4ccoc4)C[C@@H]3C2)nc1`, -30.5%.
Regarding `Cc1cccc(S(=O)(=O)NCC(C)N2CCN(C)CC2)c1Cl` (stereo unspecified), the INHIBITION was 81.5%.
Take `CNS(=O)(=O)CC(=O)NC(C)Cc1cccc(Cl)c1` (stereo unspecified): the INHIBITION was -15.4%.
As for `Cc1cc(Cl)ccc1S(=O)(=O)NCC(C)N1CCN(C)CC1` (stereo unspecified), the INHIBITION is 74.3%.
For `CC(CNS(=O)(=O)c1cccc(Cl)c1)N1CCN(C)CC1` (stereo unspecified) the value was 78%; for `COCCN1CCN(c2cc(OC)ncn2)Cc2ccc(C)nc21`, -102%.
For `Cc1cc(CN2CC[C@H]3C[C@@H](c4nc(C5CC5)cs4)O[C@@H]3C2)no1` the value was 6.98%; for `Cc1ccccc1C1(CN)CCCCC1`, 91%.
For `Cc1ccccc1C1(CN)CCOCC1` the value was 36.4%; for `NCC1(c2cccc(C(F)(F)F)c2)CCCCC1`, 2.74%.
On to `CC(c1cn2ccsc2n1)n1cc2[nH]cccc-2c1=O` (stereo unspecified), for which the INHIBITION is recorded as -134%.
Under `CO[C@H]1CN(C(C)C)C[C@@H]1NC(=O)c1cc(-c2ccccc2O)n[nH]1` stands 90%; under `Clc1ccccc1-c1cc(CNc2ncnc3c2CCNCC3)no1`, 80.3%; under `CN1CCN([C@@H]2CN(C(=O)Cc3ccsc3)[C@@H]3CCCO[C@H]23)CC1`, -66.9%.
For `CC(C)(C)C(=O)N1C[C@H](c2ccsc2)[C@H]2CN(C3CCCC3)CC[C@H]21` the value was 72.6%; for `CC(C)(C)C(=O)N1C[C@H](c2ccsc2)[C@H]2CN(C3CCCCC3)CC[C@H]21`, 77.3%.
`CCC(CC)CN1CCC2(CCCN(c3ncccn3)C2)C1` (stereo unspecified): the INHIBITION is recorded as 62.6%.
`c1cnc(N2CCCC3(CCN(CC4CCC4)C3)C2)nc1` (stereo unspecified): the INHIBITION is 53.9%.
Under `Cc1noc(C)c1CN1CCCC2(CCN(C(=O)CC3CC3)C2)C1` (stereo unspecified) stands -16.5%.
Under `CCN1CCCC12CCCN(c1ncccn1)C2` (stereo unspecified) stands -31.8%.
For `Cc1noc(C)c1CN1CCCC2(CCN(C(=O)C3CC3)C2)C1` (stereo unspecified) the value was 12.9%; for `COCCN1CCC2(C1)CN(c1ncccn1)C2`, -85.3%.
As to `c1cnc(N2CCC3(CN(CC4CCOC4)C3)C2)nc1` (stereo unspecified), the INHIBITION is reported as -15.6%.
Take `c1cnc(N2CCCC3(COCCN(CC4CC4)C3)C2)nc1` (stereo unspecified): the INHIBITION stood at 37.4%.
With `c1cnc(N2CCC3(CCCN(CC4CC4)C3)CC2)nc1`, the INHIBITION was found to be 41.7%.
For `Cc1noc(C)c1CN1CCCC2(CCN(CC3CCCC3)C2)C1` (stereo unspecified) the value was 83.1%.
In the case of `c1cnc(N2CCCC3(CCN(CC4CC4)C3)C2)nc1` (stereo unspecified), the INHIBITION was 61.1%.
Under `CNC(=O)CN1CCOCC12CCN(Cc1ccncc1)CC2` stands -20.5%.
